TLR4-MyD88 BLA: inhibitors of human TLR4-MyD88 binding; HeLa CL3-4 TLR4/MyD88 BLA complementation, FRET ratio; inhibition, % at 8.4 µM; actives 0.18% (n = 200,000); in the data active means inhibition above about 25%
TLR9-MyD88 block: TLR9-MyD88 interaction inhibition; Q9NR96+Q99836; actives 0.21% (n = 340,000); CHO BLA complementation TLR9-MyD88, CCF4 FRET ratio; inhibition, % at 4.98 µM;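 active means inhibition above the mean over all tested compounds plus 3 SD, cut at about 21% in these data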
ABHD5 PLIN5 PPI: ABHD5-PLIN5 protein interaction inhibition | AID 602281 | actives 0.78% (n = 360,000) | inhibition, % at 4 µM | Split G. princeps luciferase complementation, luminescence, 4 h;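 active means inhibition above the mean inhibition across every tested compound plus 3 SD, cut at about 22% in these data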
NOD2-RIPK2 inh: blocks binding of human NOD2 to RIPK2. CHO BLA complementation NOD2-RIPK2, CCF4 ratio. inhibition, % at 4.98 µM. actives 0.38% (n = 360,000). AID 624267; in the data active means inhibition above about 21%
Target sequence (O43353 whole entry, looked up): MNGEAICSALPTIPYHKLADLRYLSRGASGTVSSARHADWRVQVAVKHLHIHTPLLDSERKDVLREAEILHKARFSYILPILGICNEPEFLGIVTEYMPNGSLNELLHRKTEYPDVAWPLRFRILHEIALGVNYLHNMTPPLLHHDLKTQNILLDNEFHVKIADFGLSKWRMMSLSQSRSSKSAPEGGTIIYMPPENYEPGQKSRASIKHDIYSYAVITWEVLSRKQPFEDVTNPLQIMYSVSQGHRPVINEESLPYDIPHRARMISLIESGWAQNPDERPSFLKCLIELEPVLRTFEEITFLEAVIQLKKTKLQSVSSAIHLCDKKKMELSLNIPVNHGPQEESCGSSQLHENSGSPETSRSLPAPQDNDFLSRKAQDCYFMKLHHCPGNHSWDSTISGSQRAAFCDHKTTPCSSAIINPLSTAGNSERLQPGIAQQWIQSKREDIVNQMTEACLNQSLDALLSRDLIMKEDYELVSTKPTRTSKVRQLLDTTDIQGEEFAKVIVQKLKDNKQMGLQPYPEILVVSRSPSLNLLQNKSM
TLR4 MyD88 cnf: TLR4-MyD88 interaction inhibition confirmed; shares compounds with TLR4-MyD88 BLA; HeLa CL3-4 BLA complementation, CCF4 FRET ratio; inhibition, % at 8.4 µM; actives 50% (n = 350);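 active means mean inhibition across three repeat runs above about 25% carried over from the earlier screen, limit read from the data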
BLA inh HeLa: counter-screen for TLR4-MyD88 inhibitors: beta-lactamase reporter inhibitors | HeLa BLA reporter, CCF4 FRET ratio | actives 63% (n = 350) | shares compounds with TLR4-MyD88 BLA | AID 1237 | inhibition, % at 8.4 µM;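 active means mean inhibition over three repeats above about 26% taken from the earlier screen, limit read from the data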;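 further: HeLa cells stably expressing beta-lactamase reporter as counterscreen for TLR4-MyD88 inhibitors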
TLR9-MyD88 conf: confirmation of human TLR9-MyD88 binding inhibitors. shares compounds with TLR9-MyD88 block. CHO TLR9/MyD88 BLA complementation, CCF4 FRET ratio. inhibition, % at 4.98 µM. actives 51% (n = 680). AID 540250;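 active means mean inhibition across three repeats above about 21% taken from the earlier screen, limit read from the data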;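 further: blue over green emission ratio reports constitutive TLR9 MyD88 association via BLA complementation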
BLA counter-1: non-selective beta-lactamase inhibitors in TLR9-MyD88 counter-screen; shares compounds with TLR9-MyD88 block; CHO-BLA cells, CCF4 FRET ratio, BLA reporter; inhibition, % at 4.98 µM; actives 7% (n = 680);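 active means mean inhibition above a 50% cutoff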;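 further: counterscreen of TLR9-MyD88 hits on CMV-driven BLA in CHO-K1 cells; higher means less blue over green ratio so more BLA blockade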
TLR9 CHO tox: counter-screen for TLR9-MyD88 inhibitors: cytotoxicity in CHO cells. shares compounds with TLR9-MyD88 block. luminescence. inhibition, % at 4.98 µM. actives 39% (n = 680). AID 588336; in the data active means inhibition above about 11%
ABHD5-PLIN5 conf: confirmation of human ABHD5-PLIN5 interaction inhibitors; shares compounds with ABHD5 PLIN5 PPI; biochemical ABHD5-PLIN5 interaction, luminescence; inhibition, % at 4 µM; actives 67% (n = 2,200); AID 651612; in the data active means inhibition above about 23%
HNF4 split-luc: counter-screen for ABHD5-PLIN5 inhibitors: HNF4 split-luciferase. shares compounds with ABHD5 PLIN5 PPI. HNF4 dimerization, luminescence, biochemical. inhibition, % at 4 µM. actives 77% (n = 2,200). AID 651674;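 active means mean inhibition across replicate wells exceeding the computed hit threshold, cut at about 13% in these data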;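 further: light from luciferase halves that rejoin when HNF4 fusion proteins dimerize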
NOD2 RIPK2 conf: NOD2-RIPK2 interaction inhibition confirmed. shares compounds with NOD2-RIPK2 inh. AID 624370. CHO cells, NOD2-RIPK2 BLA complementation, CCF4 FRET. inhibition, % at 4.98 µM. actives 70% (n = 1,200);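 active means mean inhibition across replicates above a set limit taken from the earlier primary screen, cut at about 21% in these data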
BLA counter-2: hits BLA reporter in NOD2-RIPK2 inhibitor counterscreen; AID 624371; shares compounds with NOD2-RIPK2 inh; CHO BLA reporter, CCF4 FRET ratio; actives 57% (n = 1,200); inhibition, % at 4.98 µM;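 active means mean inhibition above the low-control mean inhibition plus three low-control SD, cut at about 11% in these data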
Each line names hits and unclear results; the compound was inactive in the other large screens (follow-up assays come after a bar, where shown). In the library only some 1.2% were active in any assay of this set; here they are far more common.

CCNc1ccc2c(Cl)cc(=O)oc2c1	TLR4-MyD88 BLA 32.4, TLR9-MyD88 block 33.9, NOD2-RIPK2 inh 29.9 | TLR4 MyD88 cnf inactive | BLA inh HeLa 35.7 | NOD2 RIPK2 conf 44.0 | BLA counter-2 32.5
CC1=NOC(=O)/C1=C\c1ccc(-c2ccccc2Br)o1	TLR4-MyD88 BLA 25.9, ABHD5 PLIN5 PPI 42.8 | TLR4 MyD88 cnf inactive | BLA inh HeLa inactive | ABHD5-PLIN5 conf 93.3 | HNF4 split-luc 95.3
CC(OC(=O)CN1C(=O)c2ccccc2C1=O)C(=O)NC1CCCCC1C (stereo not drawn)	none (no result: TLR4-MyD88 BLA)
COc1ccc(CNC(=O)CN2C(=O)CCSc3ccc(S(=O)(=O)N4CCCC4)cc32)cc1	none (no result: TLR4-MyD88 BLA)
CCNC(=O)C1(C)CCCN(C(=O)c2sc(-c3ccccc3)nc2C)C1 (stereo not drawn)	none (no result: TLR4-MyD88 BLA, TLR9-MyD88 block)
CC(C)(C)c1ccc(C(=O)Nc2cccc3c(=O)[nH][nH]c(=O)c23)cc1	TLR4-MyD88 BLA 28.7, TLR9-MyD88 block 35.0, NOD2-RIPK2 inh 50.0 | TLR4 MyD88 cnf 28.0 | BLA inh HeLa 50.7 | TLR9-MyD88 conf inactive | BLA counter-1 inactive | TLR9 CHO tox inactive | NOD2 RIPK2 conf 42.0 | BLA counter-2 48.1
C=CCN1C(=O)c2cccc3c(N4CCCCC4)ccc(c23)C1=O	TLR4-MyD88 BLA 51, NOD2-RIPK2 inh 22 | TLR4 MyD88 cnf 36 | BLA inh HeLa 61 | NOD2 RIPK2 conf 61 | BLA counter-2 64
COc1ccc(C(=O)c2sc3nc(C)cc(-c4cccs4)c3c2N)cc1	TLR4-MyD88 BLA 34.5, TLR9-MyD88 block 56.4, NOD2-RIPK2 inh 63.8 | TLR4 MyD88 cnf inactive | BLA inh HeLa inactive | TLR9-MyD88 conf 45.3 | BLA counter-1 inactive | TLR9 CHO tox inactive | NOD2 RIPK2 conf 36.5 | BLA counter-2 71.3
Cc1ccc(-n2ncc(Br)c(Br)c2=O)cc1	TLR4-MyD88 BLA 27.3, TLR9-MyD88 block 23.9, NOD2-RIPK2 inh 31.6 | TLR4 MyD88 cnf inactive | BLA inh HeLa inactive | TLR9-MyD88 conf 27.0 | BLA counter-1 inactive | TLR9 CHO tox 101.1 | NOD2 RIPK2 conf 45.1 | BLA counter-2 inactive
Cc1cccc2sc(NC(=O)Cn3c(C)csc3=O)nc12	none (no result: TLR4-MyD88 BLA)
COC(=O)[C@@H](Cc1c[nH]c2ccccc12)NCc1cccc(B(O)O)c1	none (no result: TLR4-MyD88 BLA)
COc1cc2nc(/C=C/c3ccc(N(C)C)cc3)sc2cc1SC	TLR4-MyD88 BLA 64.1, TLR9-MyD88 block 31.8, NOD2-RIPK2 inh 41.0 | TLR4 MyD88 cnf 65.0 | BLA inh HeLa 95.8 | TLR9-MyD88 conf 53.0 | BLA counter-1 59.4 | TLR9 CHO tox inactive | NOD2 RIPK2 conf 77.7 | BLA counter-2 82.1
COc1ccc(Cn2cc3c(-c4ccc(F)cc4)nnc-3c3cc(OC)c(OC)cc32)cc1	TLR4-MyD88 BLA 28, TLR9-MyD88 block 50, NOD2-RIPK2 inh 63 | TLR4 MyD88 cnf 25 | BLA inh HeLa 41 | TLR9-MyD88 conf 31 | BLA counter-1 inactive | TLR9 CHO tox inactive | NOD2 RIPK2 conf 66 | BLA counter-2 72

Source: PubChem BioAssay
